# Measurements taken from the antibiotic and cytotoxicity screens of Wong et al. (2023).
# Out of some 39,000 compounds screened, about 500 (1.3%) were called active. The entries come from a sample that favours actives as a whole.
# System: S. aureus RN4220
# Test: growth inhibition call (relative growth <= 0.2)
# Conditions: 50 µM
row,SMILES,growth inhibition call
1,Cc1noc(C)c1NC(=O)Nc1ccc2c(c1)C(=O)N([C@@H](C)CO)C[C@H](C)[C@H](CN(C)C(=O)NC1CCCCC1)OCCCC[C@H](C)O2,inactive
2,Cc1ccc(NC(=O)Nc2cc(C(F)(F)F)ccc2F)cc1Nc1ccc2c(c1)NC(=O)/C2=C\c1ccc[nH]1,inactive
3,C[C@H](CO)N1C[C@H](C)[C@@H](CN(C)Cc2ccc(C(F)(F)F)cc2)OCCCC[C@H](C)Oc2ccc(NS(=O)(=O)c3cn(C)cn3)cc2C1=O,inactive
4,C[C@@H](O)[C@@H](O)[C@@H](O)C/C=N/NC(=O)CCCCCCC(=O)NO,inactive
5,COc1ccc(S(=O)(=O)Nc2ccc3c(c2)CC(=O)N([C@@H](C)CO)C[C@@H](C)[C@@H](CN(C)C(=O)NC(C)C)O3)cc1,inactive
6,O=C(C[C@H]1CC[C@H]2[C@@H](COC[C@@H](O)CN2C(=O)Nc2ccc(Cl)cc2)O1)NCCc1ccncc1,inactive
7,CNC(=O)c1cccc(NC(=S)NC)c1,inactive
8,COC1(NC(=O)Cc2cccs2)C(=O)N2C(C(=O)[O-])=C(COC(N)=O)CSC21.[Na+] (centres undefined),active
9,Clc1ccc(C(Cn2ccnc2)OCc2c(Cl)cccc2Cl)c(Cl)c1.O=[N+]([O-])O (centres undefined),inactive
10,C[C@H]1CN([C@@H](C)CO)C(=O)c2c(c3ccccc3n2C)-c2ccccc2CO[C@@H]1CN(C)Cc1ccc(C(=O)O)cc1,inactive
11,CCS(=O)(=O)Nc1ccc2c(c1)C(=O)N(C)C[C@H](OC)[C@@H](C)CN(Cc1nccs1)[C@H](C)CO2,inactive
12,CCn1c(Cl)nc2c1c(=O)n(C)c(=O)n2C,inactive
13,C[C@H]1CN([C@@H](C)CO)C(=O)CCCn2nncc2CO[C@@H]1CN(C)C(=O)Nc1ccc(C(F)(F)F)cc1,active
14,COCC(=O)Nc1ccc2c(c1)[C@H]1C[C@H](CC(=O)N3CCOCC3)O[C@H](CO)[C@H]1O2,inactive
15,C[C@@H]1CN([C@H](C)CO)C(=O)c2cccc(NC(=O)Nc3ccc(C(F)(F)F)cc3)c2O[C@@H]1CN(C)CC1CCCCC1,active
16,C[C@@H]1CN([C@@H](C)CO)C(=O)Cc2cc(NC(=O)Nc3ccc(F)cc3)ccc2O[C@@H]1CN(C)Cc1ccc(C(=O)Nc2ccccc2N)cc1,inactive
17,CS(=O)(=O)N1[C@@H]2c3ccc(-c4ccccc4)c(=O)n3C[C@H]1[C@H](CO)[C@H]2C(=O)NCC1CC1,inactive
18,NC(=O)c1cc[n+](CC2=C(C(=O)[O-])N3C(=O)C(NC(=O)C(c4ccccc4)S(=O)(=O)[O-])C3SC2)cc1.[Na+] (centres undefined),inactive
19,COc1ccc(C2=N[C@H](c3ccc(Cl)cc3)[C@H](c3ccc(Cl)cc3)N2C(=O)N2CCNC(=O)C2)c(OC(C)C)c1,inactive
20,C[C@H]1CN([C@@H](C)CO)C(=O)c2cc(C#CCN(C)C)cnc2O[C@@H]1CN(C)Cc1cccc(C(=O)O)c1,inactive
21,O=C(/C=C/c1cccc(-c2cn(CC(=O)N3CCC4(CC3)C(=O)NCN4c3ccccc3)nn2)c1)NO,inactive
22,CN(C)c1cc(CNCC(C)(C)C)c(O)c2c1C[C@H]1C[C@H]3[C@H](N(C)C)C(=O)[C@H](C(N)=O)C(=O)[C@@]3(O)C(=O)[C@@H]1C2=O,active
23,CO[C@H](CN(C)C(=O)C1CCOCC1)[C@H](C)CN(C(=O)Nc1ccc(C(F)(F)F)cc1)[C@@H](C)CO,active

row,SMILES,growth inhibition call
1,CCCCCCOC(=O)/N=C(/N)c1ccc(NCc2nc3cc(C(=O)N(CCC(=O)OCC)c4ccccn4)ccc3n2C)cc1,inactive
2,CCS(=O)(=O)N1CC[C@]2(CC1)CN([C@H](CO)c1c2c2ccc(cc2n1C)OC)C(=O)CN1CCOCC1,inactive
3,O=C(C[C@@H]1CC[C@@H]2[C@H](COC[C@@H](O)CN2C(=O)Nc2cccc(F)c2)O1)NCCCN1CCOCC1,inactive
4,CC[C@H]1OC(=O)[C@H](C)[C@@H](O[C@H]2C[C@@](C)(OC)[C@@H](O)[C@H](C)O2)[C@H](C)[C@@H](O[C@@H]2O[C@H](C)C[C@H](N(C)C)[C@H]2O)[C@](C)(O)C[C@@H](C)C(=O)[C@H](C)[C@@H](O)[C@]1(C)O,active
5,C=CCOC(=O)[C@H]1[C@@H]2C(=O)O[C@@H](c3ccccc3)[C@@H](c3ccccc3)N2[C@@H](c2ccc(OCCOC(=O)[C@@H]3C[C@@H]4C(=O)N[C@@H](CC(C)C)C(=O)N4[C@@H]3c3ccc(O)cc3)cc2)[C@]12C(=O)Nc1ccccc12,inactive
6,Cc1ccc(S(=O)(=O)N(C)C[C@H]2Oc3ccc(NC(=O)Nc4cccc5ccccc45)cc3C(=O)N([C@@H](C)CO)C[C@H]2C)cc1,inactive
7,O=C1O[C@H](c2ccccc2)[C@H](c2ccccc2)N2[C@H]1[C@@H](C(=O)N1CCCCCCC1)[C@]1(C(=O)Nc3ccc(C#CC4=CCCCC4)cc31)[C@H]2c1ccc(O)cc1,inactive
8,Cc1nnc(NCCc2ccccc2)n(N)c1=O,inactive
9,CC(C)NC(=O)[C@@H](C)n1ncn2cccc2c1=O,inactive
10,CC(=O)O[C@@H]1CC[C@@]2(C)[C@@H](CC[C@]3(C)[C@@H]2C(=O)C=C2[C@@H]4[C@@H](C)[C@H](C)CC[C@]4(C)CC[C@]23C)[C@@]1(C)C(=O)O,active
11,Cl.NC1CCN(c2c(F)cc3c(=O)c(C(=O)O)cn(C4CC4)c3c2Cl)C1 (centres undefined),active
12,CCCCCCCCCCCCCCCC(=O)OC[C@H](NC(=O)C(Cl)Cl)[C@H](O)c1ccc([N+](=O)[O-])cc1,inactive
13,C[C@H](CO)N1C[C@H](C)[C@@H](CN(C)Cc2ccc(-c3ccccc3)cc2)Oc2c(NC(=O)Nc3ccc(C(F)(F)F)cc3)cccc2C1=O,inactive
14,CCOC(=O)Nc1ccc(C)s1,inactive
15,CO[C@@H]1CN(C)C(=O)c2cc(NC(=O)Nc3ccc(Cl)cc3)ccc2OC[C@@H](C)N(C(=O)Nc2c(C)noc2C)C[C@@H]1C,inactive
16,O=C(CCCN1CCC(O)(c2ccc(Cl)cc2)CC1)c1ccc(F)cc1,inactive
17,C=C(NC(=O)C(=C)NC(=O)c1csc(C2=N[C@H]3c4csc(n4)[C@H]4NC(=O)c5csc(n5)[C@H](C(C)(O)[C@@H](C)O)NC(=O)[C@H]5CSC(=N5)C(=CC)NC(=O)[C@H]([C@@H](C)O)NC(=O)c5csc(n5)[C@]3(CC2)NC(=O)[C@H](C)NC(=O)C(=C)NC(=O)[C@H](C)NC(=O)[C@H]([C@H](C)CC)N[C@@H]2C=Cc3c([C@H](C)O)cc(nc3[C@H]2O)C(=O)O[C@@H]4C)n1)C(N)=O (some centres undefined),inactive
18,Cc1ccc(C(=O)Oc2ccc(/C=N/c3cccs3)cc2)cc1,inactive
19,Cc1noc(C)c1NC(=O)N(C)C[C@@H]1OCCCC[C@H](C)Oc2ccc(NC(=O)Nc3ccccc3)cc2C(=O)N([C@@H](C)CO)C[C@@H]1C,inactive
20,c1ccc2c(c1)ccc1cc3c(ccc4ccccc43)cc12,inactive
21,C=CC[C@@H](CC(=O)NCCO)C(=O)NCCOC(=O)[C@H](CC=C)NC(=O)OCC1c2ccccc2-c2ccccc21,inactive
22,O=C(CCCCCCC(=O)N/N=C/c1cc(I)cc(I)c1O)NO,inactive
23,C[C@H](CO)N1C[C@H](C)[C@@H](CN(C)Cc2ccccc2)OCCCC[C@H](C)Oc2ccc(NC(=O)C3CCCCC3)cc2C1=O,inactive

row,SMILES,growth inhibition call
1,C[C@@H]1CN([C@@H](C)CO)C(=O)c2cc(C#Cc3ccncc3)cnc2O[C@H]1CN(C)S(=O)(=O)c1ccccc1F,inactive
2,CN1CCN(c2c(F)cc3c(=O)c(C(=O)O)cn4c3c2OCN4C)CC1,active
3,N=C(N)c1ccc(OCCCCCOc2ccc(C(=N)N)cc2)cc1.O=S(=O)(O)CCO.O=S(=O)(O)CCO,active
4,C[C@@H](O)COC[C@H]1O[C@@H]2O[C@H]3[C@H](O)[C@@H](O)[C@@H](O[C@H]4[C@H](O)[C@@H](O)[C@@H](O[C@H]5[C@H](O)[C@@H](O)[C@@H](O[C@H]6[C@H](O)[C@@H](O)[C@@H](O[C@H]7[C@H](O)[C@@H](O)[C@@H](O[C@H]8[C@H](O)[C@@H](O)[C@@H](O[C@H]1[C@H](O)[C@H]2O)O[C@@H]8COC[C@@H](C)O)O[C@@H]7COC[C@@H](C)O)O[C@@H]6COC[C@@H](C)O)O[C@@H]5COC[C@@H](C)O)O[C@@H]4COC[C@@H](C)O)O[C@@H]3COC[C@@H](C)O,inactive
5,CCO[C@@H]1OC(C(=O)N2CCOCC2)=C[C@H](C2CC2)[C@H]1CCCOC(=O)NCCCCCC(=O)NO,inactive
6,C[C@@H]1CCCCO[C@@H](CN(C)CC2CCCCC2)[C@@H](C)CN([C@@H](C)CO)C(=O)c2cc(NC(=O)C3CCCCC3)ccc2O1,inactive
7,Cc1nnc(SCC2=C(C(=O)[O-])N3C(=O)C(NC(=O)Cn4cnnn4)C3SC2)s1.[Na+] (centres undefined),active
8,COc1ccc2c3c([nH]c2c1)[C@H](CO)N(Cc1ccc(cc1)Cl)C[C@]13CCN(CC1)Cc1nccs1,inactive
9,C[C@@]12CCC[C@](C)(C(=O)O[C@@H]3O[C@H](CO)[C@@H](O)[C@H](O)[C@H]3O)[C@@H]1CC[C@]13C[C@H](CC[C@@H]12)[C@](O)(CO)C3,inactive
10,COc1ccc(S(=O)(=O)Nc2ccc3c(c2)C(=O)N([C@H](C)CO)C[C@H](C)[C@H](CN(C)C(=O)Nc2c(C)noc2C)O3)cc1,inactive
11,COc1ccc(NC(=O)N(C)C[C@H]2Oc3ccc(NC(=O)Cn4cnnn4)cc3C(=O)N([C@H](C)CO)C[C@@H]2C)cc1,inactive
12,CO[C@@H]1CN(C)C(=O)c2cc(NC(=O)C3CC3)ccc2OC[C@H](C)N(C(=O)CN2CCOCC2)C[C@H]1C,inactive
13,CO[C@H]1CN(C)C(=O)c2ccc(NC(=O)Nc3cccc(Cl)c3)cc2OC[C@@H](C)N(C(=O)Nc2c(C)noc2C)C[C@@H]1C,inactive
14,CNC(=O)Cn1cc(Br)cn1,inactive
15,CO[C@@]12[C@H](COC(N)=O)C3=C(C(=O)C(C)=C(N)C3=O)N1C[C@@H]1N[C@@H]12,inactive
16,C[C@@H]1CCCCO[C@H](CN(C)C(=O)Nc2ccccc2)[C@H](C)CN([C@H](C)CO)C(=O)c2cc(NS(=O)(=O)c3ccc(Cl)cc3)ccc2O1,inactive
17,Cc1noc(C)c1NC(=O)N(C)C[C@@H]1OCCCC[C@@H](C)Oc2ccc(NC(=O)Cc3ccccc3)cc2C(=O)N([C@@H](C)CO)C[C@@H]1C,inactive
18,CCOC(=O)c1cc2c(c(-c3cccc(Br)c3)n1)[C@@H](CCO[Si](C)(C)C(C)(C)C)N(S(=O)(=O)C(C)(C)C)C2,inactive
19,C=CC1=C(C(=O)O)N2C(=O)C(NC(=O)C(=NOCC(=O)O)c3csc(N)n3)C2SC1 (centres undefined),inactive
20,C[C@@H]1CN([C@H](C)CO)C(=O)CCCn2cc(nn2)CO[C@H]1CN(C)S(C)(=O)=O,inactive
21,C[C@@H]1CCCCO[C@@H](CN(C)C(=O)Nc2ccccc2)[C@@H](C)CN([C@@H](C)CO)C(=O)c2cc(NC(=O)Nc3ccc(C(F)(F)F)cc3)ccc2O1,inactive
22,CC1(Cn2ccnn2)C(C(=O)O)N2C(=O)CC2S1(=O)=O (centres undefined),active
23,CCCN(C)C[C@H]1OCCCC[C@H](C)Oc2ccc(NC(=O)Nc3ccc(C(F)(F)F)cc3)cc2C(=O)N([C@@H](C)CO)C[C@H]1C,active
